Compounds without any hit were thinned out: in the full panel of roughly 83,000, 20% have a hit.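 Assay: single dose, 48 h. Readout: percent growth (0 = no net growth; negative = cell death). Active: <10.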 Values without a mark were called inactive. Active and inactive are the calls of the source.

The experiment deals with ACHN renal. Put plainly: NCI-60 one-dose screen, 48 h (100 = growth as untreated, 0 = no growth, -100 = all killed). Particulars: 10 µM unless noted. How it is done: Growth inhibition of the ACHN human tumor cell line is measured as a screen for anti-cancer activity. Cells are grown in 96 well plates and exposed to the test compound for 48 hours. Compounds are tested at a single concentration, which is 10^-5 M for most compounds. The reported endpoint is percent growth (GI% or GIPRCNT), where numbers from 0 - 100% represent growth inhibition, and numbers from -100% - 0 represent cell death. For example, a value of 40 represents 60% growth inhibition. A value of 0 means no net growth occurred over the course of the experiment. A value of -40 indicates 40% of cells at the beginning of the experiment died by the end of the experiment. A value of -100 means all cells are dead at the end of the experiment.
NCI-60 Human Tumor Cell Lines Screen was performed using the standard one-dose NCI protocol, which is described in more detail at https://dtp.cancer.gov/discovery_development/nci-60/default.htm.
Compounds with GIPRCNT values below 10 were considered active. Activity score was based on GIPRCNT using the following formula: […]
Score is 0 for GIPRCNT values of 100 or above, 50 for GIPRCNT values of 0, and 100 for GIPRCNT values of -100.
Regarding `CCSc1ncnc2c1ncn2C1OC(CO)C(O)C1O` (stereo not given), the growth is 32.6%.
The value for `CCNCCCn1c2c(c3ccc([N+](=O)[O-])cc3c1=O)C(=O)c1cc(OC)cnc1-2` was -61.1% (active); that for `NS(=O)(=O)c1ccc(CCNC(=O)/C=C/c2ccc(Cl)cc2)cc1` was 102%; that for `N=C(N)N=Nc1ccc(O)cc1` was 20.8% [100 µM].
For `CN(C)c1ccc(C(=O)c2ccc(N(C)C)c(N)c2)cc1N`, the growth was 50.5%.
For `COc1ccc(O)c(-c2cc(-c3ccc(Cl)cc3)c(C#N)c(=O)[nH]2)c1`, the growth was 78.1%.
The figure for `N#CC1=C(N)Oc2c(c(N)nn2-c2ccccc2)C1c1ccc(Cl)cc1Cl` (stereo not given) is 99%.
The figure for `COc1cc(-c2cc(-c3nc4ccccc4[nH]3)[nH]n2)cc(OC)c1OC` is 39.3%; for `Brc1ccc2c(c1)c(-c1nc(-c3c[nH]c4ncccc34)cs1)cn2CCCN1CCCCC1` it is -23.7% (active); for `CN(CSc1ccc(Cl)cc1)c1ccc(CSc2ccc(Cl)cc2)cc1` it is 87.4%.
The value for `O=C(CCCCCn1c2ccccc2c2c3c(c4c5ccccc5[nH]c4c21)C(=O)N(O)C3=O)N1CCOCC1` was 29.4%; that for `Cc1ccc(C)c2c1CCC2C(C)C` (stereo not given) was 97.3%; that for `CC(C)(C)n1cc(-c2ccnc(NCCCNS(=O)(=O)c3ccc(Cl)cc3)c2)c(-c2cccc(F)c2)n1` was 80.8%.
On to `COC(=O)[C@]12CC[C@@H](C)[C@H](C)[C@@H]1C1=CC[C@@H]3[C@@]4(C)C[C@@H](OC(C)=O)[C@H](O)[C@@](C)(COC(C)=O)[C@@H]4[C@H](O)C[C@@]3(C)[C@]1(C)CC2`, for which the growth is -91.9% (active).
The value for `C/C(Cc1ccc(Cl)cc1)=C(/c1ccc(Cl)cc1)c1ccc(OCCN2CCCC2)cc1` was 93.8%; that for `Cc1ccc(Cc2cnc(NC(=O)/C=C/c3cccc(C)c3)s2)cc1` was 12.1%.
For `COc1cc2ncnc(Nc3ccc(OCc4cccc(F)c4)c(Cl)c3)c2cc1NC(=O)C1CCCC1`, the growth was 47.6%.
The figure for `Cc1ccc(N(CC(=O)Nc2ccc(S(=O)(=O)N3CCC(N4CCCC4)CC3)cc2)S(=O)(=O)c2ccc(Cl)cc2)cc1` is -38.4% (active); for `Nc1nc2c(c(=O)[nH]1)C(c1ccc3c(c1)OCO3)C=C(C(=O)O)N2` (stereo not given) it is 111%; for `O=C1C(=O)c2ccccc2C(O)=C1CCCc1ccc(C2CCCCC2)cc1` it is 37%.
As for `Cc1cc(Cl)nc(N(CCCNc2ccnc3cc(Cl)ccc23)Cc2ccco2)n1`, the growth was 28.4%.
The value for `C=C(C)[C@@H]1CC[C@]2(C(=O)N3CCCNCC3)CC[C@]3(C)[C@H](CC[C@@H]4[C@@]5(C)CCC(=O)C(C)(C)[C@@H]5CC[C@]43C)[C@@H]12` was 105%; that for `Nc1c(Cl)cc(N=Nc2ccccc2)cc1Cl` was 97.4%.
The value for `COc1cc(C(=O)/C=C/c2cc(-c3ccc4c(c3)OCO4)n[nH]2)cc(OC)c1OC` was 42.7%.
In the case of `C=C1C(=O)O[C@H]2[C@H]1CC/C(COC(=O)NCc1cc3ccccc3[nH]1)=C\CC[C@@]1(C)O[C@@H]21`, the growth is -75.9% (active).
In the case of `O=C(c1ccccc1)C(CN1CCOCC1)c1ccccc1` (stereo not given), the growth is 6.83% (active).
With `COC(=O)[C@]12CC[C@@H](C(=O)/C=C/c3cccnc3)[C@@H]1[C@H]1CC[C@@H]3[C@@]4(C)C/C(=C/c5cccnc5)C(=O)C(C)(C)[C@@H]4CC[C@@]3(C)[C@]1(C)CC2`, the growth was -100% (active).
Take `COc1cccc(-c2nn(-c3ccccc3)cc2-c2ccnc(NCCCO)c2)c1`: the growth was 55.6%.
The value for `C=C1C(=O)O[C@H]2[C@H]1CC/C(COC(=O)N[C@H](Cc1c[nH]c3ccccc13)C(=O)OC)=C\CC[C@@]1(C)O[C@@H]21` was -17.7% (active).
The figure for `CC(Cc1ccco1)C(=O)NC(N)=O` (stereo not given) is 108%.
The value for `COc1cc(-c2cc(-c3nc4ccc(F)cc4[nH]3)[nH]n2)cc(OC)c1OC` was 19.6%.
Consider `CC1(C)[C@@H](O)CC[C@]2(C)[C@H]3CC[C@@H]4[C@H]5[C@H](C(=O)/C=C/c6ccc(C(F)(F)F)cc6)CC[C@]5(CO)CC[C@@]4(C)[C@]3(C)CC[C@@H]12`, for which the growth was 25.9%.
The figure for `Fc1ccc(Nc2nnc(-c3ccc(Cl)cc3)o2)cc1` is 107%; for `Cc1ccc(-c2nc3ccc(Cl)cc3c(=O)n2N2C(=O)CSC2c2ccccc2Cl)cc1` (stereo not given) it is 26.4%; for `COC(=O)[C@]12CC[C@@H](C)[C@H](C)[C@@H]1C1=CC[C@@H]3[C@@]4(C)C=C(O)C(=O)C(C)=C4CC[C@@]3(C)[C@]1(C)CC2` it is 22.4%.
The value for `CCSc1sc(-c2ccc(C)cc2)nc1[P+](c1ccccc1)(c1ccccc1)c1ccccc1` was -44.8% (active); that for `C/C(=C(/c1ccccc1)c1ccc(N2C(=O)c3cccc4c(NCc5ccccc5)ccc(c34)C2=O)cc1)c1ccccc1` was 94.8%; that for `CN1CCN(CCOc2ccc(-c3cnc4c(-c5ccccc5F)cnn4c3)cc2)CC1` was 55.7%.
In the case of `Cc1cc2nc3c4cc(O)ccc4n(CCN(C)C)c3nc2cc1C`, the growth is -33.7% (active).
The figure for `COc1ccccc1CNc1nc(N)nc2[nH]c3ccc(O)cc3c12` is 68.5%.

The values are drawn from PubChem BioAssay (NCI).
